Measured values from PubChem BioAssay (EPA / NIEHS).
Records with an inconclusive call do not appear. The source made the active and inactive calls. The calls were made as follows, unless noted: active = hit-call score of the fitted dose curve at least 0.9, where 1 is the maximum; inconclusive = response in the unintended direction; inactive = score below 0.9.

Legend:
[1] = ATG_TAL_CIS: Attagene CIS-FACTORIAL HepG2 Assay for human TAL Basal Promoter (AID 2282966; active = hit-call score of the fitted dose curve at least 0.9, where 1 is the maximum; inactive = score below 0.9;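 also: background control endpoint measuring basal TAL promoter reporter mRNA not a specific factor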); settings: HepG2 Attagene cis-factorial TAL promoter reporter; actives raise or lower the signal
In short: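 Background-control endpoint: basal TAL promoter reporter transcripts in transiently transfected HepG2, measured 24 h after dosing. Read-out by RT-PCR with fluorescent primer extension and capillary electrophoresis; gain or loss of signal fitted relative to DMSO.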

[2] = ATG_VDRE_CIS: Attagene CIS-FACTORIAL HepG2 Assay for human Vitamin D Receptor Element (VDRE) (AID 2282968; active = hit-call score of the fitted dose curve at least 0.9, where 1 is the maximum; inactive = score below 0.9); settings: HepG2 VDRE cis-reporter transcription, actives raise or lower the signal
In short: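 Readout is VDRE-driven reporter mRNA reflecting endogenous factor activity in human HepG2 cells, sampled 24 h post-dose. Quantification used labelled RT-PCR products separated by capillary electrophoresis; bidirectional analysis relative to DMSO.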

[3] = target: Nuclear receptor subfamily 1 group I member 3 (Homo sapiens) (UniProt Q14994); assay: ATG_CAR_TRANS: Attagene TRANS-FACTORIAL HepG2 Assay for human Constitutive Androstane Receptor (CAR) (AID 2282969); settings: HepG2 Attagene TRANS-FACTORIAL CAR reporter;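 also: activators raise reporter mRNA above DMSO so AC50 marks induction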
In short: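 Signal is reporter mRNA induction relative to DMSO, measured 24 h after dosing by RT-PCR with fluorescent primer extension and capillary electrophoresis. Human HepG2 liver cells carried transiently transfected chimeric NR-Gal4/GAL4-UAS reporter constructs.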

[4] = target: X-box-binding protein 1 (Homo sapiens) (UniProt P17861); assay: ATG_Xbp1_CIS: Attagene CIS-FACTORIAL HepG2 Assay for human X-box Binding Protein 1 (XBP1) (AID 2282972; active = hit-call score of the fitted dose curve at least 0.9, where 1 is the maximum; inactive = score below 0.9); settings: HepG2 XBP1 cis-element reporter, Attagene multiplex; actives raise or lower the signal
In short: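 Reporter transcripts were quantified by RT-PCR with fluorescent primer extension and capillary electrophoresis after 24 h chemical exposure. Cells: transiently transfected HepG2 carrying cis-regulated reporter constructs; data fitted bidirectionally relative to DMSO.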

[5] = ATG_M_19_TRANS: Attagene TRANS-FACTORIAL HepG2 Assay for M19 Transcription Factor (Internal Marker) (AID 2282974); settings: HepG2 Attagene TRANS-FACTORIAL M19 internal marker reporter
In short: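 Gain-of-signal in reporter mRNA, relative to DMSO, was scored from capillary electrophoresis fluorescence. HepG2 cells carried transiently transfected multiple reporter transcription units and were incubated with test chemicals for 24 h.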

[6] = target: Estrogen-related receptor gamma (Homo sapiens) (UniProt P62508); assay: ATG_ERRg_TRANS: Attagene TRANS-FACTORIAL HepG2 Assay for human Estrogen-Related Receptor gamma (ERRg) (AID 2282977); settings: HepG2 Attagene TRANS reporter, ERRg transactivation;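 also: hits increase reporter signal over DMSO so potencies reflect activators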
In short: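 Exogenous NR-Gal4 chimera activity measured as reporter transcript induction after 24 h in transiently transfected HepG2 cells. RNA reverse-transcribed, PCR-amplified, 6-FAM-labelled and resolved by capillary electrophoresis; increase over DMSO baseline.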

[7] = ATG_M_06_TRANS: Attagene TRANS-FACTORIAL HepG2 Assay for M06 Transcription Factor (Internal Marker) (AID 2282983); settings: HepG2 Attagene TRANS M06 internal marker reporter
In short: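 Background-control reporter readout: after 24 h chemical exposure of transiently transfected HepG2 (GAL4-UAS reporter units), mRNA quantified by RT-PCR with fluorescent labeling and capillary electrophoresis. Gain-of-signal fitting against DMSO baseline.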

[8] = ATG_M_32_TRANS: Attagene TRANS-FACTORIAL HepG2 Assay for M32 Transcription Factor (Internal Marker) (AID 2282984); settings: HepG2 Attagene TRANS M32 internal marker reporter
In short: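 Internal background reporter in transfected HepG2: after 24 h chemical exposure, RNA reverse-transcribed, reporter cDNA amplified, fluorescently labelled and HpaI-cut, then sized by capillary electrophoresis. Gain of signal fitted against DMSO control.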

[9] = ATG_Hpa5_TRANS: Attagene TRANS-FACTORIAL HepG2 Assay for human GAL4-Hpa5 Hepatocyte Transcription Factor Basal Promoter (AID 2282975); settings: HepG2 Attagene GAL4-Hpa5 transcription reporter;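 also: hits are increases in reporter mRNA over DMSO baseline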
In short: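 Gain-of-signal versus DMSO is fitted for reporter mRNA quantified by RT-PCR and capillary electrophoresis after 24 h exposure. This endpoint is an internal background marker in transiently transfected HepG2 cells carrying GAL4-UAS reporter units.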

[10] = target: Glucocorticoid receptor (Homo sapiens) (UniProt P04150); assay: ATG_GR_TRANS: Attagene TRANS-FACTORIAL HepG2 Assay for human Glucocorticoid Receptor (GR) (AID 2282978); settings: HepG2 Attagene TRANS GR reporter, mRNA transcription;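 also: activators score as hits since higher reporter transcript over DMSO is fitted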
In short: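 HepG2 transient transfection, multiple reporter units, GAL4-UAS under NR-GAL4 chimera control. 24 h treatment. Reporter mRNA by RT-PCR/CE fluorescence, DMSO as negative control.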

[11] = target: Oxysterols receptor LXR-beta (Homo sapiens) (UniProt P55055); assay: ATG_LXRb_TRANS: Attagene TRANS-FACTORIAL HepG2 Assay for human Liver X Receptor beta (LXRb) (AID 2282981); settings: HepG2 Attagene TRANS GAL4-LXRb reporter, mRNA
In short: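 After 24 h chemical treatment of transfected HepG2 cells carrying exogenous NR-Gal4 chimeras, reporter mRNA was quantified by fluorescent RT-PCR and capillary electrophoresis; activity taken as increase over DMSO controls.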

[12] = target: Hepatocyte nuclear factor 4-alpha (Homo sapiens) (UniProt P41235); assay: ATG_HNF4a_TRANS: Attagene TRANS-FACTORIAL HepG2 Assay for human Hepatocyte Nuclear Factor 4 alpha (HNF4a) (AID 2282982); settings: HepG2 HNF4a transactivation reporter, mRNA readout
In short: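 Activity of an exogenous HNF4a–Gal4 fusion scored as induced GAL4-UAS reporter transcripts after 24 h chemical exposure of transfected human HepG2 cells. Read-out via RT-PCR with 6-FAM labelling and capillary electrophoresis; rise over DMSO baseline.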

[13] = target: Nuclear receptor subfamily 4 group A member 2 (Homo sapiens) (UniProt P43354); assay: ATG_NURR1_TRANS: Attagene TRANS-FACTORIAL HepG2 Assay for human Nuclear Receptor Related Protein 1 (NURR1) (AID 2282985); settings: HepG2 Attagene TRANS reporter, mRNA readout
In short: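 Reporter transcript induction, measured by RT-PCR with fluorescent labelling, HpaI digestion and capillary electrophoresis, after 24 hr dosing of human HepG2 cells transiently expressing an exogenous NR-Gal4 fusion with GAL4-UAS-driven reporters; DMSO as baseline.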

[14] = target: Estrogen receptor (Homo sapiens) (UniProt P03372); assay: ATG_ERa_TRANS: Attagene TRANS-FACTORIAL HepG2 Assay for human Estrogen Receptor alpha (ERa) (AID 2282970); settings: HepG2 Attagene TRANS ERa GAL4 reporter, mRNA
In short: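 Reporter transcripts were measured 24 h after dosing by RT-PCR with fluorescent primer extension and capillary electrophoresis. The system is transiently transfected HepG2 expressing exogenous NR-Gal4 chimeras driving GAL4-UAS reporters; DMSO is the baseline.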

[15] = target: Androgen receptor (Homo sapiens) (UniProt P10275); assay: ATG_AR_TRANS: Attagene TRANS-FACTORIAL HepG2 Assay for human Androgen Receptor (AR) (AID 2282973); settings: HepG2 Attagene TRANS-FACTORIAL AR reporter transcription
In short: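 Transcriptional activity of an exogenous AR–Gal4 fusion read as GAL4-UAS reporter transcript levels in transfected human HepG2 cells after 24 h dosing. Detection via RT-PCR, 6-FAM labelling, HpaI digest and capillary electrophoresis; increase over DMSO baseline.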

[16] = target: Oxysterols receptor LXR-alpha (Homo sapiens) (UniProt Q13133); assay: ATG_LXRa_TRANS: Attagene TRANS-FACTORIAL HepG2 Assay for human Liver X Receptor alpha (LXRa) (AID 2282980); settings: HepG2 Attagene TRANS reporter, LXRa transactivation
In short: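 Chemical-induced reporter mRNA measured by RT-PCR with fluorescent labelling and capillary electrophoresis after 24 h dosing of transiently transfected HepG2 cells expressing exogenous NR-Gal4 chimeras; increases scored against DMSO baseline.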

Sequence of Nuclear receptor subfamily 4 group A member 2 (Homo sapiens) (P43354 whole entry, looked up, the tested form may be a part): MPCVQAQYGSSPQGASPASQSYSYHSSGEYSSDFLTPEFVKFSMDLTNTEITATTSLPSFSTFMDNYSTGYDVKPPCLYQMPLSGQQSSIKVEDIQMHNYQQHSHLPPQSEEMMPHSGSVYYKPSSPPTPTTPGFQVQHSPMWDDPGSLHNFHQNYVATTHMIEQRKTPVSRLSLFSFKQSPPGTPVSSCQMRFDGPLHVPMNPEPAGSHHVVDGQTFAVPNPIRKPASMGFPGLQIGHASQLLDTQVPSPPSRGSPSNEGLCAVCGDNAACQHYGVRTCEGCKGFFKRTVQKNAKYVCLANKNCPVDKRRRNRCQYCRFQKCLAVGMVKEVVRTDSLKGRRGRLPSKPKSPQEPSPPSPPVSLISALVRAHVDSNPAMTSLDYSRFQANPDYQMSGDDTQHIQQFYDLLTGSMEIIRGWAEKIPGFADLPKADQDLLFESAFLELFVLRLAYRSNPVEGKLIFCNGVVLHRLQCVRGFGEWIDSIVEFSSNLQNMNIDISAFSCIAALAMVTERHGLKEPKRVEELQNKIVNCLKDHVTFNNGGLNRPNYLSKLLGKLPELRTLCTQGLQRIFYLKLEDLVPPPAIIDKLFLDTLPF
Sequence of Nuclear receptor subfamily 1 group I member 3 (Homo sapiens) (Q14994 whole entry, looked up, the tested form may be a part): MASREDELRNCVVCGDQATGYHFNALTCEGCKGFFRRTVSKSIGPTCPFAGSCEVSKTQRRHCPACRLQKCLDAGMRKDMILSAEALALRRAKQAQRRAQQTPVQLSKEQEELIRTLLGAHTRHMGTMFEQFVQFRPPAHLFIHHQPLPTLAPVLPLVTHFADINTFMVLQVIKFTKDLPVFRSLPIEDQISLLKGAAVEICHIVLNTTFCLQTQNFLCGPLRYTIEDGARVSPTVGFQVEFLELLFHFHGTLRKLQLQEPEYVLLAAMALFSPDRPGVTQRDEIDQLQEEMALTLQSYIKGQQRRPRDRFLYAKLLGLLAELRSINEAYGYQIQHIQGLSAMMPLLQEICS
Sequence of Oxysterols receptor LXR-beta (Homo sapiens) (P55055 whole entry, looked up, the tested form may be a part): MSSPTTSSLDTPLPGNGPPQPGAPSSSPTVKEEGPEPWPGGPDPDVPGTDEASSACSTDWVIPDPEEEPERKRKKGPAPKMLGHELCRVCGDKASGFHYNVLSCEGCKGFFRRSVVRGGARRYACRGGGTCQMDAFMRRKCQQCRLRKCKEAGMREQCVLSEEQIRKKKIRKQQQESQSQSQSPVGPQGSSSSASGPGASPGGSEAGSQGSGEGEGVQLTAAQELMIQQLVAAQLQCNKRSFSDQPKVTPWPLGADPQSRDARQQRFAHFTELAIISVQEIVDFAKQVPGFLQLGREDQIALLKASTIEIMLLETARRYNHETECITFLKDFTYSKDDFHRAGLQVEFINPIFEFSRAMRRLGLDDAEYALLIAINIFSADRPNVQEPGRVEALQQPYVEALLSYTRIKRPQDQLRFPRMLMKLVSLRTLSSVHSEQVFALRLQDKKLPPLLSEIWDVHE
Sequence of X-box-binding protein 1 (Homo sapiens) (P17861 whole entry, looked up): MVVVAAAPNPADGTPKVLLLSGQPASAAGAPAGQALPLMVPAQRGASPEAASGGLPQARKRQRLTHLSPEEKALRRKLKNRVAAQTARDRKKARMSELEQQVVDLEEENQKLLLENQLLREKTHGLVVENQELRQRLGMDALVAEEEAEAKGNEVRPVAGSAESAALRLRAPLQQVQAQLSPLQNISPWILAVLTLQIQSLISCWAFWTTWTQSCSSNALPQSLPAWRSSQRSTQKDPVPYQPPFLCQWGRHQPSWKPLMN
Sequence of Glucocorticoid receptor (Homo sapiens) (P04150 whole entry, looked up, the tested form may be a part): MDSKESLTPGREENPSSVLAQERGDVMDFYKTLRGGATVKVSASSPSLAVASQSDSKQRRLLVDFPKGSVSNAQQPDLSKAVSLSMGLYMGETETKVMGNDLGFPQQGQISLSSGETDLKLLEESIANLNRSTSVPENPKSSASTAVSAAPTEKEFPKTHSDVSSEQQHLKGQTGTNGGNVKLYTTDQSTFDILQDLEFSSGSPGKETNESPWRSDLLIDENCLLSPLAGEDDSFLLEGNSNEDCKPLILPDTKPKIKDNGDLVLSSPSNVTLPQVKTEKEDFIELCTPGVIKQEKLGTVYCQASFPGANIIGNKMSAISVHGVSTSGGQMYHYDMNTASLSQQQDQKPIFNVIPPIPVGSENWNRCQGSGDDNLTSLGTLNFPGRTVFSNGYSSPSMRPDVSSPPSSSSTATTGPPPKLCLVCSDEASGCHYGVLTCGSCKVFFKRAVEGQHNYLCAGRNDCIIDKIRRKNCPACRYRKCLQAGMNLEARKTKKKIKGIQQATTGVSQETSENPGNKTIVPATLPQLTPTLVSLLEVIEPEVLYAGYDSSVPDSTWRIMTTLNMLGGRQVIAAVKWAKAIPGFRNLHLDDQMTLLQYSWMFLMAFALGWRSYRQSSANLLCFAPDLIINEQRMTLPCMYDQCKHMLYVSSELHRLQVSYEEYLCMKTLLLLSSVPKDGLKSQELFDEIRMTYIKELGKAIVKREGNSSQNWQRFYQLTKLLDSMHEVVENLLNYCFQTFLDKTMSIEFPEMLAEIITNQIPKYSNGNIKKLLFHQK
Sequence of Hepatocyte nuclear factor 4-alpha (Homo sapiens) (P41235 whole entry, looked up, the tested form may be a part): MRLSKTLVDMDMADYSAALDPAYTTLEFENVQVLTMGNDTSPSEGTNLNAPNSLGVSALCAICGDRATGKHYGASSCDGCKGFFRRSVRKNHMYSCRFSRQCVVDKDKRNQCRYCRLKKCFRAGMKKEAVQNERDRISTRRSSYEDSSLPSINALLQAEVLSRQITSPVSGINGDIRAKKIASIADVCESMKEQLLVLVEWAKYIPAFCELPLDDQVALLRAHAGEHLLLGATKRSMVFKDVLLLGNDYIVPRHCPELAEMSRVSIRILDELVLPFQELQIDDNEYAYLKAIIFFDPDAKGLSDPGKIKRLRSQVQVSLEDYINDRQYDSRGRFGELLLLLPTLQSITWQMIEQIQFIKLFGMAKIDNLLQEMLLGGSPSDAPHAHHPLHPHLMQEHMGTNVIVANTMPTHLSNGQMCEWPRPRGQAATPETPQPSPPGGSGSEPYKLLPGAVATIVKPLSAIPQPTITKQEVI
Sequence of Estrogen-related receptor gamma (Homo sapiens) (P62508 whole entry, looked up, the tested form may be a part): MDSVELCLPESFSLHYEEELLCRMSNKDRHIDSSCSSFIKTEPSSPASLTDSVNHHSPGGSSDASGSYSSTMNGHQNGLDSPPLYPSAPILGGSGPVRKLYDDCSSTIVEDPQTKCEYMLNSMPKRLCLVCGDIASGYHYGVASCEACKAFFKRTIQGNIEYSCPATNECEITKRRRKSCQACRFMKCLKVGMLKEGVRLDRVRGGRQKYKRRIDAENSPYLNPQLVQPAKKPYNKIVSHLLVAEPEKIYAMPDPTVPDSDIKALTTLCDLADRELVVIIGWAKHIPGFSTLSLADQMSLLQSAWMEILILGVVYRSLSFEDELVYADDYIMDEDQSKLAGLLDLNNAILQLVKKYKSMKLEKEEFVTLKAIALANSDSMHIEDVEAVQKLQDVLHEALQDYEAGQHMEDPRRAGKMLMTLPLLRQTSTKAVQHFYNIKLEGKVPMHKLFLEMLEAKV
Sequence of Estrogen receptor (Homo sapiens) (P03372 whole entry, looked up, the tested form may be a part): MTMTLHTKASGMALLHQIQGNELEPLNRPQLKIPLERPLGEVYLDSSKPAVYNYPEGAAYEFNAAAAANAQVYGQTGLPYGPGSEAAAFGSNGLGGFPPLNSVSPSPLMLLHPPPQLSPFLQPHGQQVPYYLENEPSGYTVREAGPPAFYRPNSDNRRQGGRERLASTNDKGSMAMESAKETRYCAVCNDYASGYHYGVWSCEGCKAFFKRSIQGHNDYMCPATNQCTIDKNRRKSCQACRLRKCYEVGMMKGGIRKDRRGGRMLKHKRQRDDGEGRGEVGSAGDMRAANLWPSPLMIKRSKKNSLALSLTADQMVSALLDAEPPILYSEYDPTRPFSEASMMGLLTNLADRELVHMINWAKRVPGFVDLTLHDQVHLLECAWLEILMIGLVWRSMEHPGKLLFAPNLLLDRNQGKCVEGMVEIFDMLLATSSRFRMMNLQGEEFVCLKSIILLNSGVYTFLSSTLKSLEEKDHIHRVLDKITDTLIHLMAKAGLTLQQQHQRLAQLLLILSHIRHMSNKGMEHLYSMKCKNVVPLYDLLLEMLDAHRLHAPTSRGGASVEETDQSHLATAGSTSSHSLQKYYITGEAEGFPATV
Sequence of Oxysterols receptor LXR-alpha (Homo sapiens) (Q13133 whole entry, looked up, the tested form may be a part): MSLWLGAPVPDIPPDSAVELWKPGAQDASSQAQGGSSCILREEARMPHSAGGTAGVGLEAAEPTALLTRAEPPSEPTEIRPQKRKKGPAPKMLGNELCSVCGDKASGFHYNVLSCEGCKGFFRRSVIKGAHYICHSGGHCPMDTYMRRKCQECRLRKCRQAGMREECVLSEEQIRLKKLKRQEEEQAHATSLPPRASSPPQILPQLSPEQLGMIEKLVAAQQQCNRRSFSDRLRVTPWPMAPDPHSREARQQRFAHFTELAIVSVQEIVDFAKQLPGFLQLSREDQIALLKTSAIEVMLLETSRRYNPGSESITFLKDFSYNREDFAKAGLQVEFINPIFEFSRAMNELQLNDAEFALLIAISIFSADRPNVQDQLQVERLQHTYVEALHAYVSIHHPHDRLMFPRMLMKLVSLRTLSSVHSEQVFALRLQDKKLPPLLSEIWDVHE

Row | Structure (SMILES) | outcome [1] | AC50 [2] | outcome [3] | outcome [4] | outcome [5] | outcome [6] | outcome [7] | outcome [8] | outcome [9] | outcome [10] | outcome [11] | outcome [12] | outcome [13] | outcome [14] | outcome [15] | outcome [16]
1 | CCc1cccc(C)c1N(C(=O)CCl)C(C)COC (configuration not stated) | inactive | 9.18 µM (active) | inactive | inactive | inactive | inactive | inactive | inactive |  |  |  |  |  |  |  | 
2 | CCNc1nc(Cl)nc(NC(C)(C)C#N)n1 | inactive |  | inactive | inactive | inactive |  |  | inactive | inactive | inactive | inactive | inactive | inactive |  |  | 
3 | CCc1cccc(CC)c1N(COC)C(=O)CCl | inactive | 7.75 µM (active) |  | inactive | inactive |  |  |  |  | inactive | inactive | inactive |  | inactive | inactive | inactive
4 | CSC1=N[C@@](C)(c2ccccc2)C(=O)N1Nc1ccccc1 | inactive | 24.3 µM (active) |  | inactive |  |  | inactive | inactive | inactive | inactive | inactive | inactive | inactive |  |  | 
5 | CC1(C(=O)Nc2ccc(O)c(Cl)c2Cl)CCCCC1 | inactive | 10.8 µM (active) | inactive | inactive |  | inactive | inactive |  |  |  | inactive | inactive | inactive |  |  | 
